Source: the supplement of paper PMC13380429

System: Vero E6 infected with SARS-CoV-2
Assay: inhibition of SARS-CoV-2 cytopathic effect; higher = more antiviral protection, active = above 15
Conditions: 48 h

Measured: inhibition of SARS-CoV-2 cytopathic effect

Cc1ncc(NC(=O)c2ccc(CN3CCN(C)CC3)c(C(F)(F)F)c2)cc1Nc1nccc(-c2cccnc2)n1 [flumatinib]
active: 10000 nM 66.1%
inactive: 1 nM 2.56% | 8.33 nM -0.34% | 100 nM 1.46% | 833.33 nM 3.69%

CO[C@@]1(NC(=O)C2SC(=C(C(N)=O)C(=O)O)S2)C(=O)N2C(C(=O)O)=C(CSc3nnnn3C)CS[C@@H]21 (stereo not given in full) [cefotetan]
inactive: 1 nM 0.97% | 8.33 nM 1.11% | 100 nM 2.32% | 833.33 nM -0.94% | 10000 nM 0.24%

Cc1cccc(C)c1NC(=O)CC12CCCN1CCC2 [pilsicainide]
inactive: 1 nM 0.34% | 8.33 nM 2.77% | 100 nM 4.31% | 833.33 nM 6.65% | 10000 nM -1.57%

C[C@H](CCC(=O)O)[C@H]1CC[C@H]2[C@@H]3[C@H](O)C[C@@H]4C[C@H](O)CC[C@]4(C)[C@H]3C[C@H](O)[C@]12C [cholic-acid]
inactive: 1 nM -0.3% | 8.33 nM 0.75% | 100 nM 0.02% | 833.33 nM -0.84% | 10000 nM 0.54%

Cn1c(=O)c2c(ncn2CC2OCCO2)n(C)c1=O [doxofylline]
inactive: 1 nM -0.49% | 8.33 nM -2.41% | 100 nM -0.01% | 833.33 nM -1.59% | 10000 nM -0.77%

CC(/C=C1\SC(=S)N(CC(=O)O)C1=O)=C\c1ccccc1 [epalrestat]
inactive: 1 nM -1.25% | 8.33 nM -1.52% | 100 nM -1.17% | 833.33 nM 1.15% | 10000 nM -0.07%

O=C(/C=C/c1ccc(CN(CCO)CCc2c[nH]c3ccccc23)cc1)NO [dacinostat]
inactive: 1 nM -2.47% | 8.33 nM -2.54% | 100 nM -6.55% | 833.33 nM -21.1% | 10000 nM -23.2%

O=C(OCCN1CCCCC1)c1c[nH]c2ccccc12
inactive: 1 nM 0.38% | 8.33 nM 2.59% | 100 nM 1.63% | 833.33 nM -1.42% | 10000 nM -6.53%

CCNCc1cc(C(C)(C)C)c(O)c(C(C)(C)C)c1
inactive: 1 nM 1.75% | 8.33 nM -0.5% | 100 nM 1.78% | 833.33 nM 0.46% | 10000 nM 1.14%

C1N2CN3CN1CN(C2)C3 [methenamine]
inactive: 1 nM -3.74% | 8.33 nM 0.58% | 100 nM -1.64% | 833.33 nM -0.2% | 10000 nM -1.08%

O=C1[C@@H]2[C@H]3CC[C@H](C3)[C@@H]2C(=O)N1CCCCN1CCN(c2ncccn2)CC1 [tandospirone]
inactive: 1 nM 2.41% | 8.33 nM 0.1% | 100 nM -0.17% | 833.33 nM 1.06% | 10000 nM 0.15%

COc1ccnc2[nH]cc(C(=O)C(=O)N3CCN(C(=O)c4ccccc4)C[C@H]3C)c12
inactive: 1 nM 1.91% | 8.33 nM -1.88% | 100 nM -0.3% | 833.33 nM 0.28% | 10000 nM 1.74%

c1nc(CC2CCNCC2)c[nH]1 [immepip]
inactive: 1 nM -1.43% | 8.33 nM -3.19% | 100 nM -3.25% | 833.33 nM -0.04% | 10000 nM 0.13%

O=P(O)(O)C(O)(Cn1ccnc1)P(=O)(O)O [zoledronic-acid]
inactive: 1 nM -0.24% | 8.33 nM 2.18% | 100 nM 1.88% | 833.33 nM 0.51% | 10000 nM -0.12%

COC(=O)N[C@H](C(=O)N1CCC[C@H]1C(=O)Nc1ccc([C@@H]2CC[C@@H](c3ccc(NC(=O)[C@@H]4CCCN4C(=O)[C@@H](NC(=O)OC)C(C)C)cc3)N2c2ccc(C(C)(C)C)cc2)cc1)C(C)C [ombitasvir]
inactive: 1 nM -0.82% | 8.33 nM -0.6% | 100 nM -0.7% | 833.33 nM -1.11% | 10000 nM -1.21%

CC[C@@H]1Cn2c(c3nc(-c4ccccc4)nc-3n(C)c2=O)N1
inactive: 1 nM -0.6% | 8.33 nM -0.25% | 100 nM -1.09% | 833.33 nM 0.66% | 10000 nM 1.21%

CN(CC(=O)O)C(=N)N [creatine]
inactive: 1 nM -2.18% | 8.33 nM 1.25% | 100 nM -2.37% | 833.33 nM -1.57% | 10000 nM -4.4%

COc1ccc(CN(CCN(C)C)c2ccccn2)cc1 [mepyramine]
inactive: 1 nM -3.35% | 8.33 nM -2.48% | 100 nM -1.11% | 833.33 nM 2.27% | 10000 nM 1.04%

Oc1nc(-c2ccc(C(F)(F)F)cc2)nc2c1CSCC2
inactive: 1 nM 4.88% | 8.33 nM 2.98% | 100 nM 3.97% | 833.33 nM 2.58% | 10000 nM 0.15%

N#CCC(=O)NN [cyacetacide]
inactive: 1 nM -3.1% | 8.33 nM 1.89% | 100 nM 6.23% | 833.33 nM 6.6% | 10000 nM 7.12%

COc1cccc(CN(C(=O)CC(C)(C)C)[C@H]2C[C@@H](C(=O)N3CCNCC3)N(Cc3ccc4c(c3)OCO4)C2)c1
inactive: 1 nM 7.37% | 8.33 nM 2.78% | 100 nM 5.86% | 833.33 nM -0.43% | 10000 nM -2.99%

Cc1cc(C(C)(C)C)c(O)c(C)c1CC1=NCCN1 [oxymetazoline]
inactive: 1 nM 0.98% | 8.33 nM 1.83% | 100 nM 1.85% | 833.33 nM 1.64% | 10000 nM 0.31%

CCC1(c2c[nH]cn2)Cc2ccccc2C1 [atipamezole]
inactive: 1 nM 0.76% | 8.33 nM 2.54% | 100 nM 0.58% | 833.33 nM 2.4% | 10000 nM 1.28%

CN1c2ccccc2C(=O)N2CCc3c([nH]c4ccccc34)C21 (stereo in doubt) [evodiamine]
inactive: 1 nM 0.51% | 8.33 nM 2.11% | 100 nM 2.14% | 833.33 nM 4.34% | 10000 nM 2.33%

CCCCOCCOc1nc(-c2ccc(C(=O)O)c(F)c2)sc1C
inactive: 1 nM -0.86% | 8.33 nM -0.63% | 100 nM -1.87% | 833.33 nM -1.76% | 10000 nM 2.1%

CCOC(=O)c1ncc2[nH]c3cccc(OC(C)C)c3c2c1C
inactive: 1 nM 2.48% | 8.33 nM -1.73% | 100 nM 3.11% | 833.33 nM 5.05% | 10000 nM 7.71%

N=C(N)NCCC[C@@H](N)C(=O)N[C@@H](CCCNC(=N)N)C(=O)N1CCC[C@H]1C(=O)N1C[C@H](O)C[C@H]1C(=O)NCC(=O)N[C@@H](Cc1cccs1)C(=O)N[C@@H](CO)C(=O)N1Cc2ccccc2C[C@@H]1C(=O)N1[C@H](C(=O)N[C@@H](CCCNC(=N)N)C(=O)O)C[C@@H]2CCCC[C@@H]21 [icatibant-acetate]
inactive: 1 nM -2.62% | 8.33 nM -4.61% | 100 nM -4.27% | 833.33 nM 2.14% | 10000 nM 1.26%

COc1ccc(-c2cnc3c(-c4cccc5ncccc45)cnn3c2)cc1
inactive: 1 nM -0.88% | 8.33 nM -0.75% | 100 nM 0.925% | 833.33 nM -0.45% | 10000 nM 0.53%

CC[C@H]1OC(=O)[C@H](C)[C@@H](O[C@H]2C[C@@](C)(OC)[C@@H](O)[C@H](C)O2)[C@H](C)[C@@H](O[C@@H]2O[C@H](C)C[C@H](N(C)C)[C@H]2O)[C@](C)(O)C[C@@H](C)C(=O)[C@H](C)[C@@H](O)[C@]1(C)O [erythromycin]
inactive: 1 nM -0.74% | 8.33 nM -0.54% | 100 nM -1.16% | 833.33 nM 2.65% | 10000 nM 1.91%

C/C(=C\c1ccc(C(=O)O)cc1)c1ccc2c(c1)C(C)(C)CCC2(C)C
inactive: 1 nM -0.5% | 8.33 nM -1.23% | 100 nM -2.43% | 833.33 nM 0.15% | 10000 nM 3.67%

Cc1cc(OCCN2CCOCC2)nn1-c1ccc2ccccc2c1
inactive: 1 nM -2.51% | 8.33 nM -1.6% | 100 nM -2.06% | 833.33 nM 0.03% | 10000 nM 1.91%

Cc1cc(C(=CNc2ccc(Cl)cc2)C(=O)Nc2ccc(Cl)cc2)on1
inactive: 1 nM -1.14% | 8.33 nM -1.99% | 100 nM -2% | 833.33 nM -0.86% | 10000 nM 0.28%

C[C@H](N[C@@H](CCc1ccccc1)C(=O)O)C(=O)N1CCC[C@H]1C(=O)O [enalaprilat]
inactive: 1 nM -0.58% | 8.33 nM 1.11% | 100 nM -0.39% | 833.33 nM 1.61% | 10000 nM 2.39%

CC1=C(C(=O)O)N2C(=O)[C@@H](NC(=O)[C@H](N)c3ccc(O)cc3)[C@H]2SC1 [cefadroxil]
inactive: 1 nM 1.06% | 8.33 nM 1.53% | 100 nM 1.01% | 833.33 nM -2.49% | 10000 nM -1.18%

CC(=N)NCc1cccc(CN)c1
inactive: 1 nM 0.8% | 8.33 nM -0.79% | 100 nM -0.18% | 833.33 nM 1.65% | 10000 nM 0.53%

O=C1Nc2cc(Cl)c(Cl)cc2N2CCNC[C@H]12
inactive: 1 nM -0.02% | 8.33 nM -0.54% | 100 nM 1.72% | 833.33 nM 0.92% | 10000 nM 1.67%

O=C(Oc1ccccc1)c1ccccc1O [phenyl-salicylate]
inactive: 1 nM -7.58% | 8.33 nM -2.22% | 100 nM -0.85% | 833.33 nM 3.43% | 10000 nM 5.08%

O=C(O)CCCN1CCC(O[C@@H](c2ccc(Cl)cc2)c2ccccn2)CC1 [bepotastine]
inactive: 1 nM -0.92% | 8.33 nM 2.31% | 100 nM 0.31% | 833.33 nM 2.01% | 10000 nM -0.07%

CNC(=O)c1cnn(-c2nc(N)c3ncn([C@@H]4O[C@H](CO)[C@@H](O)[C@H]4O)c3n2)c1 [regadenoson]
inactive: 1 nM 1.53% | 8.33 nM 0.87% | 100 nM 3.4% | 833.33 nM -1.38% | 10000 nM -0.12%
